Measured values published in PubChem BioAssay (Tox21).
Results filed as inconclusive are left out. Values without a mark were called inactive. The source made the active and inactive calls. Calls follow the shape of the dose curve; as a rule, active = well fitted cell-killing curve with a large enough effect in the repeat runs; inconclusive = weak or mixed curves, or effect the other way; inactive = flat fitted curve, though single readings scatter.

Test: cAMP Responsive Elements (CRE) small molecule antagonists, cell-based qHTS assay: qHTS cell viability counter screen (AID 2060913); also: nearly all actives have a fitted effect of over 40% in size
Settings: CRE-bla HEK293T viability, CellTiter-Glo luminescence, 5 h; series mostly up to 92.4 µM; viability change, negative = cytotoxic: at the top concentration
Summary of the method: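 Steps: cells plated and held 18 hrs at 37 C/5% CO2; compounds and NKH477 (0.25 uM final) added; 3 hrs incubation; reporter substrate read; CellTiter-Glo added to measure cytotoxicity by luminescence.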
% is scaled to controls: 0 for no effect and ±100 for the full control effect.

First: CC(C)C(=O)OCc1ccccc1
Second: CC(C)CCOCc1ccccc1
The “viability change, negative = cytotoxic” value of the first is higher: 1.19% for the first, -0.565% for the second.

Compared with CCCCCCOC(=O)c1ccccc1O, O=C(O)CCCc1c[nH]c2ccccc12 is lower in “viability change, negative = cytotoxic” value: 0.807% for the first, -1.87% for the second.

Going from CC(=O)NCCO to C=CC(=O)NC(C)C, the “viability change, negative = cytotoxic” value falls from 1.36% to -6.6%.

Going from O=Cc1ccccc1[N+](=O)[O-] to BrCc1cccc(Oc2ccccc2)c1, the “viability change, negative = cytotoxic” value falls from 19.2% to -7.58%.

First: C=CC(=O)OCC(Br)CBr (stereo not given)
Second: C=Cc1ccc(O)c(OC)c1
The “viability change, negative = cytotoxic” value of the first is lower: -6.62% for the first, 3.54% for the second.

Compared with CCCCCCCCCCC1CO1 (stereo not given), CCCSSCCC is higher in “viability change, negative = cytotoxic” value: 1.09% for the first, 4.43% for the second.

With CC[C@H](C)C(=O)O[C@H]1C[C@H](O)C=C2C=C[C@H](C)[C@H](CC[C@@H](O)C[C@@H](O)CC(=O)O)[C@H]21 the “viability change, negative = cytotoxic” value was 0.0845%.

Compared with Cc1c(C(=O)NCCO)[n+](=O)c2ccccc2n1[O-], CC[C@H](C)[C@H](N)C(=O)O is lower in “viability change, negative = cytotoxic” value: 0.313% [at 42.5 µM] for the first, -2.39% [at 42.5 µM] for the second.

In the case of O=C(OC[C@H]1O[C@@H](OC(=O)c2cc(O)c(O)c(OC(=O)c3cc(O)c(O)c(O)c3)c2)[C@H](OC(=O)c2cc(O)c(O)c(OC(=O)c3cc(O)c(O)c(O)c3)c2)[C@@H](OC(=O)c2cc(O)c(O)c(OC(=O)c3cc(O)c(O)c(O)c3)c2)[C@@H]1OC(=O)c1cc(O)c(O)c(OC(=O)c2cc(O)c(O)c(O)c2)c1)c1cc(O)c(O)c(OC(=O)c2cc(O)c(O)c(O)c2)c1, the viability change, negative = cytotoxic is reported as -4.21% [at 18.9 µM].

With C=CC(=O)OCCCCCCCC(C)C the Potency was “inactive”.
For CCCCNC(N)=O, the Potency was “inactive”.
With COc1ccc(Nc2ccccc2)c(C)c1 the Potency was “inactive”.
With NS(=O)(=O)c1cc(C(=O)O)c(NCc2ccco2)cc1Cl the Potency was “inactive”.
